From PubChem BioAssay
LASV entry inh – Lassa virus entry inhibition; Lassa virus pseudotype entry inhibition, cell reporter; 300,000 tested, 1.2% active; Potency, µM (doses to about 37.9 µM), actives largely listed as inhibitors; calls by dose curve; tested in HEK293 cells; note: nearly all actives have a fitted effect of over 50% in size
Marburg entry inh – blocks Marburg virus binding to or entry into cells; 300,000 tested, 1.8% active; Potency, µM (doses to about 37.8 µM), most hits filed as inhibitors; AID 540276; Marburg virus pseudotyped entry inhibition, cell reporter; calls by dose curve; tested in HEK293 cells
VACV Venus inh – inhibitors of vaccinia virus (Venus reporter); Potency, µM (highest dose often 36.5 µM), actives largely listed as inhibitors; 330,000 tested, 0.46% active; Vaccinia virus Venus reporter expression, fluorescence; calls by dose curve; tested in A549 cells; note: nearly all actives have a fitted effect of over 30% in size
FMDV antiviral – blocks foot and mouth disease virus | FMDV antiviral cell-based qHTS | Potency, µM (titrated, usually from 57.9 µM), hits mostly inhibitors | 410,000 tested, 1.2% active | AID 1159524; calls by dose curve; tested in HEK293T cells; note: read-out not given here; nearly all actives have a fitted effect of over 45% in size
VACV mCherry inh – vaccinia inhibition (mCherry reporter); 310,000 tested, 0.63% active; Vaccinia virus mCherry reporter infection, fluorescence; AID 720579; Potency, µM (highest dose often 36.5 µM), usual class: inhibitors; calls by dose curve; tested in A549 cells; note: nearly all actives have a fitted effect of over 35% in size
A number is an active result; i = inactive; ? = inconclusive; nt = not tested or not shown; [ ] = dose if it differs, or a comment. The list is not random: actives were taken first. Their share in the collection is about 3.2%.

SMILES | LASV entry inh | Marburg entry inh | VACV Venus inh | FMDV antiviral | VACV mCherry inh
CCc1nnc(NC(=O)c2nc(SCc3cccc(C)c3)ncc2Cl)s1 | i | i | i | i | i
c1ccc2c(N3CCOCC3)nc(-c3ccoc3)nc2c1 | nt | nt | nt | i | nt
CC12CC3CC(C)(C1)CC(N)(C3)C2 | ? | 13µM | i | i | i
Cc1cc(OCc2nc(N)nc(N)c2-c2ccc(Cl)c(Cl)c2)ccc1[N+](=O)[O-] | 1µM | ? | 1µM | 25.1µM | 0.891µM
O=C(Nc1ccc(N2CCCC2)c(Cl)c1)c1ccc([N+](=O)[O-])o1 | ? | 8.9µM | 14µM | i | 16µM
O=C(/C=C/c1ccc(C(F)(F)F)cc1)OC(C(=O)NC1CC1)c1ccccc1 (configuration not stated) | nt | nt | i | nt | i
COc1ccc(CCNC(=O)C(=O)NCC2OCCN2S(=O)(=O)c2ccccc2)cc1OC (configuration not stated) | nt | nt | i | i | i
CC#CCN1c2ccccc2[C@]23CCC(=O)N(Cc4cccc(C(F)(F)F)c4)C2=NC(C(=O)OC)=C(C(=O)OC)[C@H]13 | nt | i | nt | nt | nt
COc1ccc([C@H]2/C(=C(\O)c3cnn(-c4ccccc4)c3C)C(=O)C(=O)N2CCN(C)C)cc1OC | nt | i | nt | nt | nt
CN(C)c1ccc(C=Nc2cnc3ccccc3c2)cc1 | nt | nt | i | nt | i
O=C(Cc1cccc2ccccc12)Nc1ccccc1C(=O)O | ? | 15µM | nt | i | nt
C/C(=N\OCc1cccc(C(=O)O)c1)c1ccc(Cl)cc1 | ? | ? | i | 10µM | i
Cc1cc(S(=O)(=O)NC(C)C)ccc1OCC(=O)N1CCN(Cc2ccc3c(c2)OCO3)CC1 | 8.2µM | ? | ? | ? | i
CCN(CC)CCNC(=O)c1ccc(NC(=O)c2ccccc2-c2ccc(C(F)(F)F)cc2)cc1 | ? | 2.82µM | i | i | i
O=c1cnn([C@@H]2O[C@H](CO)[C@@H](O)[C@H]2O)c(=O)[nH]1 | 0.092µM | ? | i | i | ?
CC(=O)Nc1ccc2nc(NC(=O)COc3ccccc3C)sc2c1 | i | i | i | i | i
COc1cccc(C(=O)Nc2sc3c(c2C(=O)O)CCCC3)c1 | 10µM | 11µM | ? | i | ?
COC(=O)c1cc(NC(=O)CN(C)C2CCS(=O)(=O)C2)cc(C(=O)OC)c1 (configuration not stated) | i | i | i | i | i
CC(NC(=O)C1CCOCC1)c1nnc2n1CCN(Cc1ccc3cccnc3c1)CC2 (configuration not stated) | nt | nt | i | i | i
COc1ccc([N+](=O)[O-])cc1NC(=O)c1ccco1 | nt | i | i | i | i
Cc1ccc(CN2CCN(C(=O)C3CCCO3)CC2)cc1 (configuration not stated) | i | i | i | i | i
C(=N\Nc1nc2ccccc2s1)/c1ccc2c(c1)OCO2 | ? | ? | i | i | i
Cc1ccc(C(=O)Sc2cccccc2=O)cc1 | ? | ? | 1.8µM | i | 1µM
Cc1cccc(OCc2n(CC(=O)OC3CC(C)CCC3C(C)C)c3ccccc3[n+]2C)c1 (configuration not stated) | ? | 2.5µM | i | ? | ?
Cc1cccc(CS(=O)(=O)c2ncc(Cl)c(C(=O)Nc3c(C)cccc3C)n2)c1 | nt | nt | nt | i | nt
SMILES | LASV entry inh | Marburg entry inh | VACV Venus inh | FMDV antiviral | VACV mCherry inh
Cc1nc2ccccc2c(=O)n1NC(=O)Cc1ccc(Br)cc1 | ? | i | i | i | 1.8µM
CCOC(=O)c1c(CN2CCOCC2)n(-c2ccccc2)c2cc(Br)c(OC)cc12 | 9.2µM | ? | nt | i | nt
Cc1ccsc1/C=C1\C(=O)NC(=S)N(C)C1=O | nt | nt | nt | 32µM | nt
Cc1ccc(S(=O)(=O)NC2c3cccc4cccc(c34)C2Sc2nc(C)cc(C)n2)cc1 (configuration not stated) | ? | 17.8µM | i | i | i
Cc1cccc(CS(=O)(=O)c2ncc(Cl)c(C(=O)NCc3ccccc3)n2)c1 | ? | 4.5µM | i[7.34 µM] | 32µM | i[7.34 µM]
CCOC(=O)c1c(SCCN2CCCCC2)n(-c2ccccc2)c(=S)n(-c2ccccc2)c1=O | i | i | i | 20µM | i
Cc1ccc(C(=O)Nc2sc3c(c2C(=O)O)CCCCC3)o1 | 7.9µM | 6.3µM | ? | i | ?
COc1cc2c(NC3CCN(C)CC3)nc(N3CCCN(C)CC3)nc2cc1OCCOCCN1CCCC1 | nt | nt | i | nt | i
O=C(Nc1nc2c(F)cccc2s1)c1ccc([N+](=O)[O-])o1 | nt | nt | ? | i | ?
